In all, about 33,000 sequences were measured (“E-score (-0.5 to 0.5)”: median about -0.035, highest 2% from about 0.34 on). The sample as a whole holds a higher share of the highest values than the screen did.
target: T1, Mot3 (UniProt P54785); test: PBM E-score (8-mer binding enrichment) (E-score (-0.5 to 0.5)); higher = stronger / more preferred TF binding; details: protein concentration: 200 nM; construct: GST-full length
T1 sequence: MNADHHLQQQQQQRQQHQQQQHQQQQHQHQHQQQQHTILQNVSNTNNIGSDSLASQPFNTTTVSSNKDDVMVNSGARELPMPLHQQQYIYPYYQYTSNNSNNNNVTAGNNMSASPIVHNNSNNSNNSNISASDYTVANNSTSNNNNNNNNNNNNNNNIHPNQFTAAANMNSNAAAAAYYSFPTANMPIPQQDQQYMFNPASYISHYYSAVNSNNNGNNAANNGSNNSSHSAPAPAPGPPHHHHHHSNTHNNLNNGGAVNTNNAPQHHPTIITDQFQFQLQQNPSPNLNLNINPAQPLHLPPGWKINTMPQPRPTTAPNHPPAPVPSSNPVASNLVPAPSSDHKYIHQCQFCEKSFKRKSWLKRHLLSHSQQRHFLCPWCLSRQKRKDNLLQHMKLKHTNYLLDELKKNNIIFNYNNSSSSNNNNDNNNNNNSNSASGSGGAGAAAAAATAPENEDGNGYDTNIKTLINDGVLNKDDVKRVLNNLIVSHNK
Description: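 Universal 'all 10-mer' protein binding microarrays (Agilent AMADID 015681) probed with GST-tagged S. cerevisiae TFs (full-length or DBD) made by in vitro transcription/translation (PURExpress), about 100-200 nM. Bound TF was detected with fluorescent anti-GST. Each ungapped 8-mer (which stands for itself and its reverse complement) is scored by the PBM enrichment score (E-score), a modified Wilcoxon-Mann-Whitney statistic from -0.5 to +0.5, computed with the Universal PBM Analysis Suite. Scale: above 0.35 generally sequence-specific binding.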

Sequence | PBM E-score
TGGCCACA | -0.096
ACACACGC | 0.174
AAGACCAT | -0.234
AGAAGGTG | -0.0242
CTTAAGAC | -0.0312
CTATGCAA | 0.0284
TAAATACA | 0.366
GAAGGGTA | 0.0495
TCTCAGAA | -0.0878
CGTAGCCA | -0.208
ATTCCTAA | 0.105
ATCTACAA | 0.205
AATACCCC | -0.248
CCTGTGCC | 0.361
GCTACCTA | 0.0719
CAGGAGGC | -0.0461
ACATCTTA | 0.0996
CGCTCCTC | -0.269
GTCTATGA | 0.0543
ATACACAA | 0.324
GGCCGAGA | -0.209
AGCAAGGA | -0.0799

Sequence | PBM E-score
CTTCGGTC | -0.0958
CGCAAAAC | 0.0841
CAAAGGCA | 0.479
ATATTGGA | 0.0164
CGGGCACA | 0.0796
ACACGTGT | 0.363
CTCGAGCA | -0.0333
CGGAACAA | 0.0225
CATACATG | 0.291
TACTTTGA | 0.0853
ATAGGCAC | 0.491
CTTCTAAC | -0.0665
ACAAAAGA | 0.166
GATTTACA | 0.332
ACATGATC | 0.385
ATACCCAT | 0.142
AATTTTAG | 0.004
CAGGAAAC | 0.445
CAAGGTAG | 0.0907
AGCACCGA | -0.168
CCGTGTAC | 0.34
ACGCTTCC | -0.0948

Sequence | PBM E-score
ACATGATA | 0.35
TACATATA | 0.317
CGACAGTA | -0.196
ACAACATA | 0.307
GCGTGTCA | 0.305
ATTTCCAG | 0.0581
ACCACGGC | -0.108
CCGTTGAG | -0.213
CCACAATA | -0.0891
TCTAGACA | 0.167
CCCAGGCG | -0.061
GGTAATAA | 0.163
CGGGAAAC | -0.0422
AGAGCCTC | -0.422
CGGTACGC | -0.174
AAGTCCAC | -0.187
ACAGGAAC | 0.466
CGGGCACG | 0.263
AGATTACC | 0.157
CCCAGGCC | -0.191
AAAAGGCT | 0.0632
GATAGGAA | 0.197

Sequence | PBM E-score
GGCTCGTA | 0.112
ACCAAATC | -0.166
GCCATGTA | 0.383
CCGCGTAA | 0.336
TCCAGGAA | 0.316
AAGCCCAT | -0.253
CATGTAGA | 0.39
CAGGCAAC | 0.489
CTCATGTA | 0.359
AGGTTGTC | -0.0425
TAGGGAAA | -0.0198
TAAGGAAA | 0.424
ATGGGGAG | -0.135
ATAGCACG | -0.00445
AGTACCTC | -0.107
CCATGTAG | 0.346
ACATAGGT | 0.282
GTTTCCGA | 0.122
CCGTATAG | -0.208
CAGGCAGA | 0.0294

Reference: the supplement of paper PMC3334620
